# Measurements reported in the supplement of paper PMC13392028.
# Over roughly 4,100 sequences, “RBNS R-value (6-mer enrichment in protein-bound RNA vs input library)” has its median near 0.96; the highest 2% begin near 2.4. The entries come from a sample that favours the highest values as a whole.
# Test system: PyIESI-1 RRM domain (Plasmodium yoelii PY17X_0911200 aa 795-956, GST fusion)
# Assay: RBNS R-value (6-mer enrichment in protein-bound RNA vs input library) (ratio); higher = stronger binding preference; the methods of the paper give 50 / 100 / 500 nM protein instead
# Protocol: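 RNA Bind-n-Seq: recombinant GST-tagged IESI-1 RRM domain was incubated at room temperature with a random 40-nt in vitro transcribed RNA library at 250, 500 or 1000 nM protein. Bound RNA was pulled down on glutathione beads and sequenced. R-value is the enrichment of each 6-mer in the bound RNA relative to the input library. Each 6-mer sits inside the random 40-mer context, not as an isolated oligo. Values are replicate 1 only.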
Sequence,RBNS R-value (protein concentration: 250 nM),RBNS R-value (protein concentration: 500 nM),RBNS R-value (protein concentration: 1000 nM)
ACCCAG,1.32,1.27,1.32
UGUGAG,1.11,1.1,1.05
GAUGAU,6.07,5.52,5.59
CGAUUU,2.59,2.56,2.71
GAUAUA,1.32,1.36,1.53
GUGAUA,2.97,2.94,3.2
GACAAC,1.09,1.07,1.07
AGAUAU,0.962,0.983,1
ACUGCG,1.12,1.13,1.13
GUAGUG,0.958,0.965,0.926
UACUUC,0.69,0.719,0.702
CAUGGC,1.06,1.08,1.1
GCGCAG,1.01,1.03,1.03
AUGAAU,1.41,1.35,1.36
AAACAA,0.781,0.765,0.773
CGAUCU,1.15,1.15,1.19
AUUCGC,1.47,1.43,1.46
GCUACG,0.896,0.915,0.905
UAGAUG,1.64,1.65,1.73
UCCGUG,1.12,1.15,1.16

Sequence,RBNS R-value (protein concentration: 250 nM),RBNS R-value (protein concentration: 500 nM),RBNS R-value (protein concentration: 1000 nM)
UACGGA,0.876,0.89,0.885
UGAUCA,2.37,2.38,2.64
AAUGGU,0.878,0.894,0.881
GAUUCC,2.42,2.37,2.49
ACGAAC,0.96,0.939,0.926
GAUCAG,1.21,1.23,1.26
GGGGGA,1.03,1.05,1.01
AAUCCC,0.954,0.955,0.949
GUCAAC,0.681,0.708,0.688
UGAUAG,4.53,4.33,4.55
UUGGUC,0.872,0.953,0.884
GCGUCG,0.809,0.784,0.765
CCUGAC,1.32,1.33,1.34
ACGAAU,0.896,0.896,0.865
CGUACU,0.773,0.765,0.73
AAUUCG,1.08,1.08,1.08
UCUCAA,0.805,0.835,0.84
CAGAUU,1.53,1.52,1.61
CUGACC,1.23,1.22,1.27
GAUUCG,2.64,2.49,2.51

Sequence,RBNS R-value (protein concentration: 250 nM),RBNS R-value (protein concentration: 500 nM),RBNS R-value (protein concentration: 1000 nM)
AAUUCU,1.06,1.05,1.06
AUUUAU,0.824,0.83,0.836
AUGAGC,1.51,1.48,1.49
UAAUGA,1.69,1.65,1.71
GUCUGG,0.813,0.839,0.796
UCGCGU,0.843,0.85,0.835
UGAUCC,2.58,2.6,2.82
UUUUGA,2.87,2.69,2.76
GGAUAG,0.94,0.954,0.908
GAUUCU,2.89,2.77,2.85
GACCAG,1.1,1.11,1.09
GGUGAC,1.01,1.04,0.983
AAUUCC,1.12,1.09,1.12
AUCUAA,0.647,0.67,0.637
UGAUAU,3.72,3.77,4.19
AGAUUU,1.72,1.72,1.83
AUCCCU,0.892,0.921,0.934
GUUUGG,0.834,0.866,0.813
CCUAGC,0.86,0.888,0.886
CAUUAA,0.41,0.435,0.403
